The values that follow come from PubChem BioAssay AID588351 (The Scripps Research Institute Molecular Screening Center, 2011).

Each structure is given as a SMILES string. Hit rate of the full screen: of about 1,900 compounds, about 1,600 (84%) were called active.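 How the source made its calls: active means mean activation above a set limit taken from the primary screen (cut at about 8% in these data); inactive means the rest.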 So high a share suggests a set chosen from earlier hits. Only a sample is shown.

The assay in a line: frataxin promoter-driven luciferase activation – cell-based, luminescence, HEK293 lucGAA850, triplicate, confirmation (AID 588351).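 Further: 0% = DMSO wells and 100% = 10 µM SAHA wells.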 The note with it: HEK293 lucGAA850 FXN promoter luciferase reporter, 24 h; at 6 µM; stronger effect = higher value. In general terms: In a reporter assay the amount or activity of a reporter protein is the signal.
For `CC(C)(C)c1ccc(OC(=O)N2CCCCC2)cc1`, the activation was 35% (active).
